# Giardia kill: Giardia lamblia killing; activity change, % at 7.66 µM, hits read low; Giardia lamblia trophozoite viability; 340,000 tested, 0.15% active; in the data active = activity change below about -80%; inconclusive = between about -30% and that limit;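 also: parasites exposed to compound for two days anaerobically before the ATP read; % is scaled to controls: 0 for no effect and ±100 for the full control effect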
#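 Killing of trophozoites was scored by loss of ATP luminescence after a 48 hrs anaerobic exposure to compounds at 37 deg C, using 100 cells per well.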
# B2AR arrestin: beta2AR (human) beta-arrestin recruitment activity; P07550; beta-arrestin recruitment to beta2AR, cell-based reporter; Potency, µM (doses to about 46.1 µM), for inactives: top-dose activation, most hits filed as activators; 330,000 tested, 0.02% active; active = well fitted activation curve with a large enough effect; inconclusive = small, poorly fitted or top-dose-only effect;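 also: potency is read from the fitted curve at half-maximal effect; 0% = DMSO controls and full agonism = EC100 isoproterenol or metaproterenol; nearly all actives have a fitted effect of over 65% in size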
# D3 ag: activates the human D3 dopamine receptor. P35462. D3R DiscoveRx beta-arrestin cells, luminescence, 90 min. max activation, %. 410,000 tested, 0.58% active. AID 652048; in the data active = max activation above about 30%; also: 0% is about no effect
# Target sequence (P35462 whole entry, looked up): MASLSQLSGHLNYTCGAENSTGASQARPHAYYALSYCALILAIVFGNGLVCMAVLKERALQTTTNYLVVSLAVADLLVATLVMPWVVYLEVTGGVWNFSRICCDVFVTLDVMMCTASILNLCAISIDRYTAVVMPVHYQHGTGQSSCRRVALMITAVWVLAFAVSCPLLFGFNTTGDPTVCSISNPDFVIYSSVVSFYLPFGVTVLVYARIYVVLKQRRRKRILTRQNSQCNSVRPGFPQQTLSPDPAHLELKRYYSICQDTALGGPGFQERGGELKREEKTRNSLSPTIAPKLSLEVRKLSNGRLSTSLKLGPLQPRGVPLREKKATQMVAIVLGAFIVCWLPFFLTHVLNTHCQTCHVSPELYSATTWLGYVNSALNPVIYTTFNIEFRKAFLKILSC
#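 Agonist-mode cell screen: cells plated at 1500/well and incubated overnight at 37 °C, then exposed to library compounds for 90 min at 37 °C. Detection reagent was added for 30–60 min at room temperature, and luminescence was read.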
# DRD3 antagonist: antagonists of human D3 dopamine receptor | P35462 | D3R cells, DiscoveRx beta-arrestin luminescence, antagonist mode; active compounds read low | max response, negative = inhibition, % | 360,000 tested, 2.5% active | AID 652054; in the data active = max response below about -50%; inconclusive = no clear call, values can overlap the other calls; also: % is scaled to controls: 0 for no effect and ±100 for the full control effect
#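 Cells plated overnight at 1500 cells/well, then exposed to library compounds with dopamine controls for 90 minutes at 37 degrees C. DiscoveRx reagent added for 30–60 minutes at room temperature; luminescence read, quantitative HTS format.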
# * = called active by the depositor; ? = inconclusive; · = no result shown. The list is not random: actives were taken first. Their share in the collection is about 2.8%.
SMILES,Giardia kill,B2AR arrestin,D3 ag,DRD3 antagonist
O=C(COc1ccc(Cl)cc1Cl)Nc1ccccn1,-100.7*,-0.2%,-13.3,-12.2
C/C=C(/C)C(=O)O[C@@H]1c2c(ccc3ccc(=O)oc23)OC(C)(C)[C@@H]1OC(=O)/C(C)=C\C,-24.8,-0.4%,47.1*,3.2
CCOC(=O)C1CCCN(Cc2cc(Br)c(OC)cc2OC)C1 (stereo not drawn),-2.0,-0.1%,-33.1,?
C=CC1CN2CCC1CC2[C@@H](O)c1ccnc2ccc(OC)cc12 (stereo partly drawn),-4.8,·,·,·
CCOC(=O)/C(=C\c1ccc(Cl)cc1)c1nc2sc(C)c(C)c2c(=O)[nH]1,-17.4,-0.5%,1.3,-63.0*
N#C/C(=C/c1ccc(N2CCCCC2)o1)c1cccc(F)c1,-17.5,3.6%,-55.2,-69.4*
Cc1nc2ccccc2c2oc(C(=O)NCCCN3CC(C)CC(C)C3)cc12 (stereo not drawn),-2.5,0.1%,-16.6,-65.3*
COCCNc1nc(Oc2cccc3ccccc23)c2sccc2n1,·,·,54.0*,-5.2
CSc1ccccc1NC(=O)CN(C)CC(=O)NCC(=O)Nc1ccc(F)cc1,-5.1,0.3%,1.5,-50.0*
Cc1ccccc1CNc1nc(N(C)C)nc2c1cnn2C,·,·,-4.1,·
CC(=O)c1ccc(S(=O)(=O)N2CCN(C(=O)c3ccc(-n4nc(C)c(Cl)c4C)cc3)CC2)cc1,8.2,-0.2%,76.7*,17.7
O=C(c1ccco1)N1CCN(Cc2ccc(Cl)cc2)CC1,-4.3,-0.3%,-4.7,2.9
O=C(N/N=C/c1ccco1)c1cc([N+](=O)[O-])cc([N+](=O)[O-])c1,-2.7,0.5%,4.1,3.2
Cc1cccc2cc(C(c3nnnn3Cc3ccc4c(c3)OCO4)N3CCCC3)c(=O)[nH]c12 (stereo not drawn),-11.7,-0.5%,12.1,-51.1*
COC(=O)C1=C[C@@H](C(=O)OC)[C@@H]2C3=C(C(=O)C2(C)C)[C@H](C)n2c(=O)n(C)c(=O)n2[C@@H]3C1,-0.2,·,·,·
Cc1ccc(S(=O)(=O)/N=C2/C=C(Sc3ncn[nH]3)C(=O)c3ccccc32)c(C)c1,·,-0.8%,·,·
COCCOc1cc(Nc2nnc(C(F)(F)F)s2)c(Cl)cc1Cl,1.1,-1.1%,0.8,-63.8*
COc1nn(C(C)C(=O)N2N=C(C(F)F)CC2(O)C(F)F)cc1[N+](=O)[O-] (stereo not drawn),-81.6*,-0.1%,1.7,23.5
CC(=O)c1ccc2c(c1)N(CCCN1CCN(CCO)CC1)c1ccccc1S2,·,·,-17.9,·
Cc1nc2c(OCc3ccc(C(F)(F)F)cc3)cccn2c1N(C)CC1CC1,·,·,-27.7,-98.6*
O=[N+]([O-])c1ccccc1OCCN1CCOCC1,0.5,4.4%,2.0,-15.3
COc1cc(NC(=O)CSc2ncc(S(=O)(=O)c3ccc(Br)cc3)c(=O)[nH]2)cc(OC)c1,·,·,-4.7,·
COc1ccccc1NC(=O)C1=C(C)Nc2nc(SCc3ccccc3)nn2C1c1ccccn1 (stereo not drawn),·,·,-6.4,·
O=C1C(=O)c2c(ccc3ccccc23)-c2ccccc21,0.5,·,-13.9,-53.5*
CCCCCCCCNCCS(=O)(=O)NCc1ccc(OC)cc1,-7.8,·,-24.2,-63.1*
SMILES,Giardia kill,B2AR arrestin,D3 ag,DRD3 antagonist
O=C(Nc1ccc(F)cc1F)c1c(C(F)(F)F)ccnc1Oc1cccc(C(F)(F)F)c1,26.7,-0.3%,-0.4,-57.9*
Cn1c(C(=O)NCCCN2CCOCC2)cc2c(=O)n(C)c3ccccc3c21,-6.8,0.0%,-1.8,15.3
O=[N+]([O-])c1ccc(S(=O)(=O)N/N=C/c2ccc3c(c2)OCO3)cc1,-21.7,-0.4%,16.8,-20.8
COc1ccccc1N1CCN(C2CCN(C(=O)c3cccs3)CC2)CC1,-0.4,0.1%,-16.6,-63.2*
CCCCSc1nc2sc3c(c2c(=O)n1-c1ccccc1C)CC(C)(C)OC3,·,·,-1.9,·
CCOC(=O)c1cc2c(=O)n3ccccc3nc2n(CC(C)C)c1=NC(=O)COc1ccc(Cl)cc1,·,·,-12.5,·
COc1cc2c(cc1OC)CN(Cc1cc(=O)oc3c(C)c(C)ccc13)CC2,?,-0.7%,-0.7,-18.2
CC(=O)C1=C(c2ccc(Cl)cc2)N(C(C)=O)n2c(nnc2C2CCCCC2)S1,·,·,-1.2,·
Cc1ccccc1NC(=O)CCNC(=O)Cn1ccc2ccccc2c1=O,·,·,-10.5,·
COc1ccc(NC(=O)CN2CCN(c3ccccc3)CC2)cc1,-3.5,0.3%,2.0,-14.2
COCCNc1ncnc2c1ncn2[C@H]1CN(CCOC)C[C@@H](CO)O1,·,·,0.5,0.0
CCCCCCCCCCCCCCCC(=O)OC[C@@H](NC(=O)C(Cl)Cl)[C@H](O)c1ccc([N+](=O)[O-])cc1,·,·,-2.6,·
COc1cc(NS(=O)(=O)c2ccc(N)cc2)nc(C)n1,·,·,-6.7,·
CC(=O)Nc1ccc(NC2=Nc3ccccc3N3C2=Nc2c(c(C)nn2-c2ccccc2)C3c2ccccc2)cc1 (stereo not drawn),-14.5,-2.0%,34.1*,6.6
CN1CC(=O)NC1=N,·,·,9.5,·
CC(=O)O[C@@H](C[C@@H](C)C1=C2C[C@H](O)C3[C@@]4(C)CCC(=O)C(C)(C)C4CC[C@]3(C)[C@@]2(C)CC1)[C@H]1OC1(C)C (stereo partly drawn),-23.3,·,50.3*,9.5
C=CC1=C(C)C2=CC3=NC(=C(CC(=O)[O-])C4=NC(=C(C)C4=C([O-])[O-])C=c4[n-]c(c(C)c4CC)=CC1=N2)C(CCC(=O)[O-])C3C.[Cu+2].[Na+].[Na+].[Na+] (stereo not drawn),·,·,-19.6,·
O=C1C2C(C(=O)N1/N=C/c1cc(Br)cc([N+](=O)[O-])c1O)C1C=CC2C12CC2 (stereo not drawn),-1.5,-0.5%,-29.9,-69.6*
CCOC(=O)/C(C#N)=C1/SC(CC)C(=O)N1c1ccc(C)cc1 (stereo not drawn),-6.9,-0.1%,11.2,-57.2*
CC(C)(C)C(=O)O/N=C(\N)c1c(Cl)cccc1Cl,0.9,0.0%,4.6,1.1
COc1ccc(C(CNC(=O)c2ccc(Cl)s2)N2CCOCC2)cc1 (stereo not drawn),8.3,3.3%,-14.3,-7.4
COc1ccc(NC(=O)C2(C)CCN2CCc2ccccc2)cc1OC (stereo not drawn),·,·,71.6*,2.4
Cc1ccc(/C=C2/CNC/C(=C/c3ccc(C)cc3)C2=O)cc1,-8.7,·,-4.7,-50.8*
COc1ccc(/C=C/c2cc(C(=O)O)c3ccccc3n2)cc1,-92.9*,-0.7%,-12.4,-24.9
CCCS(=O)(=O)N1CCN(C(=O)COc2ccccc2)CC1,2.7,-2.0%,34.1*,-19.9
SMILES,Giardia kill,B2AR arrestin,D3 ag,DRD3 antagonist
CC(NCc1ccccc1)C1COc2ccccc2O1 (stereo not drawn),-20.6,0.1%,4.9,-1.0
C=C1CCN(C(C(=O)O)C(C)C)S(=O)(=O)c2ccccc21 (stereo not drawn),10.8,·,·,·
COc1ccc2nc(N(CCN(C)C)C(=O)/C=C/c3cccs3)sc2c1,-6.4,0.5%,-12.5,-1.0
COc1ccc(C(CNC(=O)C(C)Oc2ccc(Br)cc2)N2CCOCC2)cc1 (stereo not drawn),9.8,0.2%,-28.3,-69.4*
O=C(NCC1CCCO1)C1CCCN(S(=O)(=O)c2ccc(Cl)cc2)C1 (stereo not drawn),16.0,0.2%,33.7*,15.6
OCCN1CCN(CCCN2c3ccccc3CCc3ccccc32)CC1,·,·,-4.2,-124.6*
O=c1[nH]c(=O)n([C@H]2CCCO2)cc1F,·,·,-5.6,·

# High-throughput results deposited in PubChem by National Center for Advancing Translational Sciences (NCATS).
